This is a sample that favours compounds with a hit; in the whole collection about 12% have one here.
BAZ2B block: inhibitors of human BAZ2B bromodomain. 360,000 tested, 4.4% active. AID 504333. Q9UIF8. Potency, µM (titrated, usually from 114 µM), for inactives: at the top dose activity change, negative = inhibition, usual class: inhibitors. AlphaScreen BAZ2B-H3K14Ac peptide displacement; also: % is scaled to controls: 0 for no effect and ±100 for the full control effect; nearly all actives have a fitted effect of over 60% in size
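Multi-concentration screen (max 110 uM) measuring displacement of acetylated histone H3 peptide from BAZ2B by AlphaScreen, using 50 nM protein, 50 nM peptide and 10 ug/mL streptavidin donor plus Ni-chelate acceptor beads.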
JMJD2A Tudor inh: JMJD2A Tudor domain (human) inhibition; O75164; AlphaScreen JMJD2A-Tudor / H3K4me3 peptide binding; Potency, µM (doses to about 114 µM), without a hit: at the top dose activity change, negative = inhibition, most hits filed as inhibitors; 390,000 tested, 4.4% active; also: % is scaled to controls: 0 for no effect and ±100 for the full control effect; nearly all actives have a fitted effect of over 50% in size
HP1b binding inh: inhibitors of HP1-beta chromodomain binding to methylated histone tails; P83916; AlphaScreen HP1-beta / biotin-H3K9me3 peptide binding; Potency, µM (series often up to 114 µM), inactives show at the top dose activity change, negative = inhibition, most hits filed as inhibitors; 390,000 tested, 0.56% active; AID 540317; also: nearly all actives have a fitted effect of over 70% in size
Target sequence (P83916 whole entry, looked up): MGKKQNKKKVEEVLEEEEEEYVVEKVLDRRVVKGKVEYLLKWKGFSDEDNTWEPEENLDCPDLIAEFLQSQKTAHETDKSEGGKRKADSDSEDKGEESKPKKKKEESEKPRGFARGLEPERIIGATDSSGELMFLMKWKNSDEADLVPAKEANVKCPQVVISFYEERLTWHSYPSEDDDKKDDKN
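HP1-beta protein (50 nM final) preincubated 30 min at room temperature with biotinylated H3(1-18)K9me3 peptide (50 nM) in PBS pH 7.4, 0.01% Tween-20, then compound added for 30 min. AlphaScreen streptavidin donor/nickel chelate acceptor beads (10 ug/mL final), 30 min dark, luminescence read.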
Sfp inh: blocks B. subtilis Sfp PPTase activity; Biochemical Sfp PPTase activity, qHTS; Potency, µM, for inactives: largest response in the series, negative = inhibition, actives largely listed as inhibitors; 310,000 tested, 3.5% active;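 also: the enzyme is Sfp with the accession as filed and its product quenches rhodamine fluorescence; 0% = enzyme reaction without inhibitor and -100% = no enzyme wells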
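Sfp 15 nM + cpd, 15 min RT; start w/ rhodamine-CoA 5 uM, BHQ-2-YbbR 12.5 uM (final); 50 mM Hepes pH 7.6, 10 mM MgCl2, 0.01% NP-40, 0.01% BSA; read 525/598 nm at 0 and 30 min.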
TDP1 inh: inhibitors of human tyrosyl-DNA phosphodiesterase TDP1 | recombinant TDP1, AlphaScreen DNA substrate cleavage | Potency, µM (series often up to 130 µM), inactives show top-dose activity change, negative = inhibition, most hits filed as inhibitors | 350,000 tested, 0.28% active | AID 485290; also: % is scaled to controls: 0 for no effect and ±100 for the full control effect; nearly all actives have a fitted effect of over 40% in size
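E. coli-derived human Tdp1, 1 nM final. Cpd preinc 15 min RT; substrate 15 nM final, 5 min RT; AS bead mix 10 ug/ml final, 10 min RT. Signal loss = tyrosine-FITC cleavage. No-enzyme wells = max signal.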
G9a block: G9a (human) methyltransferase inhibition; 350,000 tested, 8.8% active; Potency, µM (top dose mostly 102 µM), for inactives: top-dose activity, negative = inhibition, hits mostly inhibitors; AID 504332; Q96KQ7; G9a H3K9 monomethylation, AlphaScreen, 2 h; also: % is scaled to controls: 0 for no effect and ±100 for the full control effect; nearly all actives have a fitted effect of over 75% in size
Target sequence (Q96KQ7 913-1193 limits assumed): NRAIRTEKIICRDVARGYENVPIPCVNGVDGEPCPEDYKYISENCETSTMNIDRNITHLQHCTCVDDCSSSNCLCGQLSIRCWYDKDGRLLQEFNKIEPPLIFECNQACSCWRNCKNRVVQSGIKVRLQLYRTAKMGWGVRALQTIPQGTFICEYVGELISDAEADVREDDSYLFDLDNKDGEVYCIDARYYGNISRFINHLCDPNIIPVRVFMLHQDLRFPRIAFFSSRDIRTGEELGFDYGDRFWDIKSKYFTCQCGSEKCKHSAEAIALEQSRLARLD
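Step 1: enzyme (final 20 nM) with compound, 15 min RT. Step 2: substrate peptide 500 nM and SAM 20 uM, 2 h RT. Step 3: anti-H3K9me1 antibody and AlphaScreen beads, 10 min, then plate read.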
* hit, by the source's call; ? = inconclusive; . = no result given; ! = a repeat was not active; [ ] = dose if it differs, or a comment. Calls follow the shape of the dose curve; as a rule, active = well fitted curve in the direction sought with a large enough effect; inconclusive = small, poorly fitted or top-dose-only effect, or another doubt; inactive = no such curve, though single readings can be large; an effect the other way counts as inactive or inconclusive. Potency is read from the fitted curve at half-maximal effect.

SMILES	BAZ2B block	JMJD2A Tudor inh	HP1b binding inh	Sfp inh	TDP1 inh	G9a block
CS/C(=C\[N+](=O)[O-])Nc1ccc(OC(F)(F)F)cc1	-32%	-12%	23%	15%	-10%	50µM*
O=C(COc1ccc2c3c(c(=O)oc2c1)CCC3)Nc1ccc(CCO)cc1	-13%	-26%	99%	-13%	40µM*	2%
CCOC(=O)c1c(NC(=O)c2cccc(N3C(=O)CCC3=O)c2)sc2c1CCN(CC)C2	-16%	-28%	21%	10%	4%	-18%
COc1cc(C(=O)O)cc(OC)c1OCc1cc(C(=O)O)oc1C	?	?	-5%	17%	.	50µM*
Cc1cccn2c(=O)c(C(=O)N3CCN(c4ccccc4)CC3)cnc12	1%	-1%	8%	.	-4%	1%[59 µM]
COc1ccc(C(=O)Oc2ccc(C(=S)N3CCOCC3)cc2)cc1	-35%	?	?	22µM*	5%	.
CCc1cc2c(nc1CC)CCN(CC/C(C)=N/OC[C@H]1O[C@H](c3ccccc3)C=C[C@@H]1Oc1ccc(OC)cc1)C2	?	.	.	-5%	11%[21 µM]	45µM*
Cc1ccc(-n2nc(C)c3c2OC(N)=C(C#N)C3c2ccccc2F)cc1 (stereo not drawn)	?	?	-16%	-3%	11%	-6%[0.0925 µM]
COc1ccc(Cl)cc1NC(=O)CCS(=O)(=O)c1ccc(C)cc1	5%	-29%	-3%	8%	.	20%
Cc1ccccc1NCC(=O)c1ccc(Br)cc1	?	-22%	2%	45µM*	9%	?
Cc1ccc(S(=O)(=O)CCSC(=N)N)cc1	-11%	13%	46%	20%	5%	?
COC(=O)C1Sc2[nH]c(=O)sc2C(c2ccc(Cl)cc2)C1C(=O)OC (stereo not drawn)	?	?	-1%	-12%	2%	?
CC(C)COC(=O)c1ccc2c(c1O)C(=O)c1ccccc1C2=O	10µM*	7.9µM*	?	-28%	3%	?
CC1(C)Cc2c(c(-c3ccccc3)nc3sc4c(=O)[nH]c(=S)[nH]c4c23)CO1	-7%	?	27%	1%	3%	.
Cc1ccc(N2CCN(S(=O)(=O)c3ccc4c(c3)CC(=O)N4)CC2)cc1	.	-28%[229 µM]	.	.	.	.
COc1ccc(S(=O)(=O)NCCS(=O)(=O)N2CCN(c3ccccc3)CC2)cc1	10%	-11%	24%	.	5%[0.505 µM]	0%
Cc1cc([N+](=O)[O-])nn1CC(=O)N/N=C/c1ccc(O)cc1O	89µM*	?	50%	29%	8%	10%
N#Cc1cc(-c2ccccc2)oc1/N=C/c1ccccc1O	7%	79µM*	-32%	-7%	8%	?
Cc1ccc(C)c(NC(=S)NCc2ccccc2)c1	-25%	-12%	31%	21%	.	24%
CCCCCN(C(=O)CCC(=O)OCc1ccccc1C(F)(F)F)c1c(N)n(CCCC)c(=O)[nH]c1=O	-3%	8%	17%[57 µM]	7%	2%	.
CC1CC(C)CN(C(=O)CSC2=Nc3ccccc3C3=NC(Cc4c[nH]c5ccccc45)C(=O)N23)C1 (stereo not drawn)	-1%	-3%	105%	-6%	7%	?
CC(C)c1ccc(NC2CCCN(C(=O)c3ccc4nccnc4c3)C2)cc1 (stereo not drawn)	-26%	-25%	13%	13%	4%	79µM*
COc1cc(-c2nnc(SCc3cc(=O)oc4cc(O)c(O)cc34)o2)cc(OC)c1OC	7.9µM*	?	-45%	-11%	.	4.5µM*
O=C(N/N=C/c1sc(N2CCOCC2)nc1-c1ccccc1)c1ccc(O)cc1	?	-25%	9%	10%	1%	.
CCOC(=O)N1CCN(S(=O)(=O)c2ccc(C(=O)N(CCN(C)C)c3nc4ccc(Cl)cc4s3)cc2)CC1	-23%	-9%	12%	-7%	9%	?
SMILES	BAZ2B block	JMJD2A Tudor inh	HP1b binding inh	Sfp inh	TDP1 inh	G9a block
O=C1CCc2cc(S(=O)(=O)Nc3cccc(-c4ccccc4)c3)ccc2N1	.	?	.	.	2%	.
Cc1cnc(C(=O)OCC(=O)Nc2oc(-c3ccccc3)c(-c3ccccc3)c2C#N)cn1	-57%	56µM*	-11%	17%	8%	50µM*
c1ccc(-c2nn[nH]n2)c(Nc2cccc3c2CCCC3)c1	.	.	.	7%	20%	.
CCCCc1ccc(/C=C(\C#N)C(N)=S)s1	45µM*	35µM*	25µM*	40µM*	5%	35µM*
CCOc1ccccc1Nc1nc(-c2sc(NC(=O)c3ccccc3)nc2C)cs1	?	.	.	2%	2%	32µM*
Cc1ccc2cc(CN(Cc3ccc(F)cc3)Cc3nnnn3C3CCCC3)c(=O)[nH]c2c1	3%	-31%	14%	22µM*	12%	14µM*
N/C(=N\OC(=O)CCCc1ccccc1)c1cccc([N+](=O)[O-])c1	1%	-18%	13%	-5%	6%	2%[59 µM]
CC1CCN(C(c2ccc(N(C)C)cc2)c2nnnn2Cc2ccccc2)CC1 (stereo not drawn)	18µM*	50µM*	?	10%	0%	16µM*
COc1ccc(-c2nc3ccc(NC(=O)COC(C)=O)cc3c(=O)n2Cc2ccccc2)cc1COc1ccc(NC(C)=O)cc1	.	79µM*	-3%	.	?	.
O=C(Nc1ccc(N2CCOCC2)c(C(=O)O)c1)c1ccc(Br)cc1	?	71µM*	33%	.	-4%	-37%[59 µM]
COC(=O)c1ccc(NC(=O)CC2C(=O)N(c3cccc(OC)c3)C(=O)N2C(C)C)cc1 (stereo not drawn)	-21%	6%	29%	.	0%	?
COc1cc(C(=O)N/N=C/c2sc(=O)n(-c3ccccc3)c2Cl)cc(OC)c1OC	-31%	-18%	43%	10%	5%	-8%[59 µM]
COc1ccccc1OC(C)C(=O)Nc1ccc2c(c1)n(C)c(=O)n2C (stereo not drawn)	?	2%	42%	-2%	3%	-8%
COc1cc(C2C(C(=O)c3ccco3)=C(O)C(=O)N2c2cc(C)on2)cc(Br)c1O (stereo not drawn)	1%	?	-4%	-4%	-3%	0%[59 µM]
CCOc1ccccc1C(=O)Nc1ccc(S(=O)(=O)Nc2ncccn2)cc1	-14%	-10%	21%	.	1%	6%[59 µM]
CC(=O)Nc1ccc(S(=O)(=O)N[C@@H](C)C(=O)OCC(=O)NC2CCCC2)cc1	-5%	1%	32%	.	1%	?

Bioassay records (PubChem BioAssay)
